Records with an inconclusive call do not appear. Where a call stands in place of a potency, no number is given. The source made the active and inactive calls. Calls come from the whole dose curve.

This experiment in a line: p53 small molecule agonists, cell-based qHTS assay with human liver microsomes (AID 1963577).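 Note: p53 response element beta-lactamase reporter cells with liver microsomes plus NADPH.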 The conditions noted are these: HCT-116 p53RE-bla with human liver microsomes, ratio, 16 h; series mostly up to 66 µM. From the text: National Center for Advancing Translational Sciences [NCATS]
Division of Preclinical Innovation [DPI]
U.S. Environmental Protection Agency [EPA]
National Institutes of Environmental Health Sciences [NIEHS]
National Toxicology Program [NTP]
U.S. Food and Drug Administration [FDA]
p53, a tumor suppressor protein, is activated following cellular insult, including DNA damage and other cellular stresses. The activation of p53 regulates cell fate by inducing DNA repair, cell cycle arrest, apoptosis, or cellular senescence. The activation of p53, therefore, is a good indicator of DNA damage and other cellular stresses. […] The activation of the reporter gene under culture conditions can be detected by fluorescence intensity.
Tox21 Assay Protocol Summary:
The p53RE-bla cells were dispensed at 4,000cells/3ul/well in 1536-well black-clear bottom plates. After the assay plates were incubated at 37 C, 5% CO2 incubator for 5 hours, 23 nL of compounds dissolved in DMSO, positive controls or DMSO only was transferred to the assay plate. Following compound addition, 3 uL of human liver microsomes (XenoTech, Kansas City, KS) at final concentration of 0.5 mg/mL and 1uL of Beta-Nicotinamide adenine dinucleotide 2-phosphate (NADPH) at final concentration of 0.5 mg/mL were transferred to the assay plate. The plates were incubated at 37 C for 16 hours. 1 uL of LiveBLAzer detection mixture was added to each well and the plates were incubated at room temperature in the dark for 2 h.
For `CCCCCCCC/C=C/CCCOC(C)=O`, the Potency entry is “inactive”.

In the case of `CC1(C)[C@@H](O)CC[C@]2(C)[C@H]3C(=O)C=C4[C@@H]5C[C@@](C)(C(=O)O)CC[C@]5(C)CC[C@@]4(C)[C@]3(C)CC[C@@H]12`, the Potency result was “inactive”.

Turning to `O=C1c2ccccc2C(=O)c2c(Cl)cccc21`, the Potency result is “inactive”.

With `O=C1C=CC(=O)N1c1ccc(Cc2ccc(N3C(=O)C=CC3=O)cc2)cc1`, the Potency entry is “inactive”.

For the compound `CC(C)(C)c1cc(CO)cc(C(C)(C)C)c1O`, the Potency entry was “inactive”.

Take `C/C=C/C=C/CO`: the Potency entry is “inactive”.

On to `CNCCC(Oc1ccc(C(F)(F)F)cc1)c1ccccc1` (stereo not given), for which the Potency entry is “inactive”.

As for `Cc1[nH]cnc1C[C@H]1CCc2c(C)c3ccccc3n2C1=O`, the Potency entry was “inactive”.

With `CC(C)(C)c1cc(O)c(C(C)(C)C)cc1O`, the Potency result was “inactive”.

In the case of `C=CC(C)(CCC=C(C)C)OC(=O)/C=C/c1ccccc1` (stereo not given), the Potency result is “inactive”.

Consider `CCc1ccc2c(c1)C(=O)c1ccccc1C2=O`, for which the Potency result is “inactive”.

For `C#CCN(C)CCCOc1ccc(Cl)cc1Cl`, the Potency result is “inactive”.

Take `C/C=C1\[C@H]2C=C(C)C[C@]1(N)c1ccc(=O)[nH]c1C2`: the Potency result was “inactive”.

As for `O[C@@H](c1cc(C(F)(F)F)nc2c(C(F)(F)F)cccc12)[C@H]1CCCCN1`, the Potency entry is “inactive”.

Consider `CC[N+](CC)(CC)CCOc1ccc(/C=C/c2ccccc2)cc1`, for which the Potency result was “inactive”.

With `COC(=O)c1ccc(C(=O)O)cc1`, the Potency entry was “inactive”.

Regarding `CC[C@H]1CC[C@H](NCc2cc3c(cc2OC)[C@H]2C[C@H]2C(=O)N3C)[C@H](c2ccccc2)N1`, the Potency result was “inactive”.

With `CC1CCCNC1` (stereo not given), the Potency entry is “inactive”.

Regarding `CN1CCN(CCCN2c3ccccc3Sc3ccc(S(=O)(=O)N(C)C)cc32)CC1`, the Potency entry was “inactive”.

Take `CCC(C)(CN(C)C)OC(=O)c1ccccc1` (stereo not given): the Potency result was “inactive”.

As for `Cc1cc(CCN2CCN(c3nsc4ccccc34)CC2)cc2c1NC(=O)CC2(C)C`, the Potency result was “inactive”.

With `O=C(CN1CCNCC1)NC1CCCCC1`, the Potency result is “inactive”.

Turning to `N/C(=N\N=C\c1ccc(Cl)cc1)N/N=C/c1ccc(Cl)cc1`, the Potency result was “inactive”.

Take `CC(C)CCCCCCCOC(=O)c1ccc(C(=O)OCCCCCCCC(C)C)c(C(=O)OCCCCCCCC(C)C)c1`: the Potency result was “inactive”.

With `CCCCCCCCS(=O)C(C)Cc1ccc2c(c1)OCO2` (stereo not given), the Potency entry is “inactive”.

Regarding `CCOC(=O)[C@@H](C)Oc1ccc(Oc2nc3ccc(Cl)cc3o2)cc1`, the Potency result was “inactive”.

On to `CCN(CC)CCCN(c1ccccc1)C1Cc2ccccc2C1`, for which the Potency entry is “inactive”.

On to `Cc1cc(O)ccc1O`, for which the Potency entry is “inactive”.

In the case of `O=C(Nc1ccc(S(=O)(=O)N2CCOCC2)cc1)c1cc(Cl)ccc1NS(=O)(=O)c1ccc(Cl)s1`, the Potency entry was “inactive”.

With `Nc1ccc(N)c2c1C(=O)c1ccccc1C2=O`, the Potency result is “inactive”.

Consider `O=C(O)c1ccccc1C(=O)OCc1ccccc1`, for which the Potency entry is “inactive”.

As to `O=C(CCCCCCC(=O)Nc1ccccc1)NO`, the Potency entry was “inactive”.

As to `C=Cc1ccc(OC(C)=O)cc1`, the Potency result is “inactive”.

For `OCCOCC#CCOCCO`, the Potency result is “inactive”.

For `C=C[C@](C)(O)CC[C@@H]1[C@@]2(C)CCCC(C)(C)[C@@H]2CC[C@@]1(C)O`, the Potency result was “inactive”.

As to `CCc1cccc(N(C)C(N)=Nc2cccc3ccccc23)c1`, the Potency entry was “inactive”.

Take `CN(C/C=C/C#CC(C)(C)C)Cc1cccc2ccccc12`: the Potency entry is “inactive”.

Take `OC12N=C(c3ccccc3)SC1Cc1cc(Cl)ccc12` (stereo not given): the Potency result is “inactive”.

Take `CCCCOc1ccc(N)cc1`: the Potency entry is “inactive”.

In the case of `CC(C)C[C@H](NC(=O)[C@H](Cc1ccccc1)NC(=O)c1cnccn1)B(O)O`, the Potency entry is “inactive”.
